Counter-ions that a name gives are not always drawn. Values without a mark were called inactive.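 Rule for the calls: active = normalised median growth AUC below 0.1 of DMSO control; inactive = AUC 0.1 or higher.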
Columns and labels:
Test in all cases: growth AUC normalised to DMSO control (median) (fraction of control); higher = less growth inhibition, active = hit call of the paper
Details in all cases: 20 µM
P. vulgatus RND KO = tested on: P. vulgatus RND KO
Summary of the method: (§1)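 In 96-well plates of mGAM seeded at OD578 0.01, strains that had been passaged twice overnight without oxygen were exposed to approved-drug library compounds at 20 μM with 1% DMSO. Hourly OD578 readings were taken for 24 h in an anaerobic incubator. The trapezoidal-rule area under the curve, with curves truncated at entry into stationary phase, was expressed relative to same-plate vehicle wells as the median of three biological replicates.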

P. vulgatus WT = tested on: P. vulgatus WT
Summary of the method: as §1

[1] = tested on: S. enterica typhimurium WT
Summary of the method: as §1

[2] = tested on: S. enterica typhimurium tolC KO
Summary of the method: as §1
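Note: active when median AUC fell below 0.1.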

| Structure (SMILES) | growth AUC normalised to DMSO control (P. vulgatus RND KO) | growth AUC normalised to DMSO control (P. vulgatus WT) | growth AUC normalised to DMSO control [1] | growth AUC normalised to DMSO control [2] |
| --- | --- | --- | --- | --- |
| CCCC(=O)N1CCCN(c2nc(N)c3cc(OC)c(OC)cc3n2)CC1 [Bunazosin hydrochloride] | 1.01 | 1.01 | 1 | 0.994 |
| CCCN1CCCC[C@H]1C(=O)Nc1c(C)cccc1C [Ropivacaine hydrochloride] | 1.02 | 1.03 | 0.997 | 1 |
| CC(C)COC(=O)OCN1C(=O)CN(CCN2CC(=O)N(COC(=O)OCC(C)C)C(=O)C2)CC1=O [Sobuzoxane] | 1.04 | 1.08 | 0.998 | 1 |
| CC(C(=O)O)c1ccc(CC2CCCC2=O)cc1 (stereo not given) [Loxoprofen] | 1.01 | 1.01 | 1.01 | 1.01 |
| CN1c2cc(O)c(N=NC(N)=O)cc2CC1S(=O)(=O)O (stereo not given) [Carbazochrome sodium sulfonate] | 1.01 | 1 | 1 | 0.993 |
| Cn1cc(C(=O)[C@@H]2CCc3[nH]cnc3C2)c2ccccc21 [Ramosetron hydrochloride] | 0.999 | 0.997 | 0.995 | 0.975 |
| CC(=O)OCC(=O)[C@@]1(O)CC[C@H]2[C@@H]3CCC4=CC(=O)C=C[C@]4(C)[C@@]3(Cl)[C@@H](Cl)C[C@@]21C [Dichlorisone acetate] | 0.976 | 0.97 | 0.989 | 0.956 |
| Cc1cn(-c2cc(NC(=O)c3ccc(C)c(Nc4nccc(-c5cccnc5)n4)c3)cc(C(F)(F)F)c2)cn1 [Nilotinib] | 1.03 | 1.05 | 0.994 | 0.984 |
| Cn1cc([S+](C)[O-])c(=O)c2ccc(F)cc21 (stereo not given) [Flosequinan] | 1.04 | 1.03 | 0.992 | 0.99 |
| CC1=C(C(=O)O)N2C(=O)[C@@H](NC(=O)[C@H](N)C3=CCC=CC3)[C@H]2SC1 [Cephradine monohydrate] | 1.04 | 1.05 | 0.991 | 1.01 |
| COc1ccc2c(c1)c(CC(=O)OC/C=C(\C)CC/C=C(\C)CCC=C(C)C)c(C)n2C(=O)c1ccc(Cl)cc1 [Indometacin farnesil] | 1 | 0.988 | 0.996 | 1.01 |
| O=P(O)(O)C(O)(Cc1cccnc1)P(=O)(O)O [Risedronic acid monohydrate] | 0.976 | 0.999 | 1.01 | 1 |
| O=P(O)(O)C(O)(Cn1ccnc1)P(=O)(O)O [Zoledronic acid hydrate] | 0.972 | 0.988 | 1.01 | 0.994 |
| O=C(c1cc(O)c(O)c(O)c1)c1ccc(O)c(O)c1O [Exifone] | 0.975 | 0.993 | 0.986 | 0.995 |
| NCCc1c[nH]cn1 [Histamine dihydrochloride] | 0.991 | 0.979 | 1 | 0.982 |
| CC(=O)Nc1cccc(O)c1 [Metacetamol] | 1 | 1.01 | 1 | 0.987 |
| O=C(Cn1c(=O)sc2ccc(Cl)cc21)N1CCN(CCO)CC1 [Tiaramide Hydrochloride] | 1 | 1.04 | 1.01 | 0.995 |
| CCOC(=O)[C@H](CCc1ccccc1)N[C@H]1CS[C@H](c2cccs2)CN(CC(=O)O)C1=O [Temocapril hydrochloride] | 1.02 | 1.03 | 1 | 1 |
| CN(CCOc1ccc(NS(C)(=O)=O)cc1)CCc1ccc(NS(C)(=O)=O)cc1 [Dofetilide] | 0.985 | 0.992 | 0.999 | 1 |
| CCN[C@@H]1C[C@H](N)[C@@H](O[C@H]2OC(CN)=CC[C@H]2N)[C@H](O)[C@H]1O[C@H]1OC[C@](C)(O)[C@H](NC)[C@H]1O [Netilmicin sulfate] | 1.02 | 1.04 | 0.996 | 0.932 |
| CCc1oc2ccccc2c1C(=O)c1cc(I)c(O)c(I)c1 [Benziodarone] | 0.647 | 0.606 | 0.999 | 0.815 |
| O=C(O)CCNC(=O)c1ccccc1 [Betamipron] | 1 | 1.04 | 0.998 | 0.807 |
| O=c1[nH]cnc2c1ncn2[C@@H]1O[C@H](CO)[C@@H](O)[C@H]1O [Inosine] | 1.01 | 1.04 | 0.991 | 1.01 |

| Structure (SMILES) | growth AUC normalised to DMSO control (P. vulgatus RND KO) | growth AUC normalised to DMSO control (P. vulgatus WT) | growth AUC normalised to DMSO control [1] | growth AUC normalised to DMSO control [2] |
| --- | --- | --- | --- | --- |
| Oc1cc(O)c2c(c1)O[C@H](c1ccc(O)c(O)c1)[C@@H](O)C2 [Cianidanol] | 1 | 1.01 | 1.01 | 0.994 |
| Cc1[nH]cnc1CN1CCc2c(c3ccccc3n2C)C1=O [Alosetron hydrochloride] | 0.996 | 0.999 | 1 | 0.995 |
| CCOC(=O)Nc1ccc(NCc2ccc(F)cc2)nc1N [Flupirtine] | 1.08 | 1.05 | 1 | 0.979 |
| CC(=O)N[C@H]1[C@H]([C@H](O)[C@H](O)CO)OC(C(=O)O)=C[C@@H]1NC(=N)N [Zanamivir] | 1.06 | 1.1 | 1 | 1.02 |
| CC(C)[C@H]1CC[C@H](C(=O)N[C@H](Cc2ccccc2)C(=O)O)CC1 [Nateglinide] | 0.977 | 0.999 | 0.994 | 0.968 |
| C[C@@H](CN1CC(=O)NC(=O)C1)N1CC(=O)NC(=O)C1 [Dexrazoxane hydrochloride] | 1.01 | 0.988 | 1.01 | 0.989 |
| CCNC(=O)CCC/C=C\C[C@@H]1[C@@H](/C=C/[C@@H](O)CCc2ccccc2)[C@H](O)C[C@@H]1O [Bimatoprost] | 1.03 | 1.04 | 1.01 | 0.99 |
| Cc1c(C(=O)NN2CCCCC2)nn(-c2ccc(Cl)cc2Cl)c1-c1ccc(Cl)cc1 [Rimonabant] | 1.05 | 1.07 | 1 | 1 |
| CCOc1ccc2nc(S(N)(=O)=O)sc2c1 [Ethoxzolamide] | 0.965 | 1 | 0.997 | 0.998 |
| CCC(=O)O[C@@H]1CC(=O)O[C@H](C)C/C=C/C=C/[C@H](O)[C@H](C)C[C@H](CC=O)[C@H](O[C@@H]2O[C@H](C)[C@@H](O[C@H]3C[C@@](C)(O)[C@@H](OC(=O)CC)[C@H](C)O3)[C@H](N(C)C)[C@H]2O)[C@H]1OC [Midecamycin] | 0.00894 (active) | 0.0119 (active) | 0.998 | 0.0799 (active) |
| C[C@H](Cc1cc2c(c(C(N)=O)c1)N(CCCO)CC2)NCCOc1ccccc1OCC(F)(F)F [Silodosin] | 1.06 | 1.05 | 1.01 | 0.961 |
| O=C(Oc1cccc2cccnc12)c1ccccc1 [Benzoxiquine] | 0.935 | 0.934 | 0.994 | 0.968 |
| C=C1[C@H](CO)[C@@H](O)C[C@@H]1n1cnc2c(=O)[nH]c(N)nc21 [Entecavir] | 1 | 0.996 | 0.999 | 0.987 |
| CCOc1ccc2nc3cc(N)ccc3c(N)c2c1 [Ethacridine lactate] | 0.999 | 0.961 | 0.991 | 0.977 |
| COc1ccc(-c2noc(CC(=O)O)c2-c2ccc(OC)cc2)cc1 [Mofezolac] | 0.999 | 1.03 | 1.01 | 0.998 |
| CCC(NC(C)C)C(O)c1ccc(O)c2[nH]c(=O)ccc12 (stereo not given) [Procaterol hydrochloride] | 1.08 | 1.09 | 1 | 0.987 |
| CC(C)Oc1ccc2c(=O)c(-c3ccccc3)coc2c1 [Ipriflavone] | 1.04 | 1.07 | 0.978 | 0.859 |
| CC(=O)Nc1ccc(OC(=O)c2ccccc2O)cc1 [Acetaminosalol] | 0.959 | 0.964 | 1 | 0.937 |
| OCCN1CCN(CC/C=C2/c3ccccc3Sc3ccc(C(F)(F)F)cc32)CC1 [Flupentixol dihydrochloride cis-(Z)] | 0.946 | 0.997 | 1.01 | 0.828 |
| CC(=O)Nc1ccc(CC(=O)O)cc1 [Actarit] | 0.953 | 1.01 | 1 | 0.991 |
| CCc1oc2ccccc2c1C(=O)c1ccc(O)cc1 [Benzarone] | 0.881 | 0.794 | 1 | 0.858 |
| CC1(C)S[C@@H]2[C@H](NC(=O)[C@H](N)c3ccccc3)C(=O)N2[C@H]1C(=O)OC1OC(=O)c2ccccc21 (stereo not given in full) [Talampicillin hydrochloride] | 0.00561 (active) | 0.00787 (active) | 0.00491 (active) | 0.00469 (active) |
